Over roughly 33,000 sequences, “E-score (-0.5 to 0.5)” has its median near -0.035; the highest 2% begin near 0.35. This is one part of a sample in which the highest values are shown more often than they occur.
These sequences were tested against T1, Pdr3 (UniProt P33200) (assay: PBM E-score (8-mer binding enrichment) (E-score (-0.5 to 0.5)); higher = stronger / more preferred TF binding). Conditions: protein concentration: 200 nM; construct: GST-full length.
T1 sequence: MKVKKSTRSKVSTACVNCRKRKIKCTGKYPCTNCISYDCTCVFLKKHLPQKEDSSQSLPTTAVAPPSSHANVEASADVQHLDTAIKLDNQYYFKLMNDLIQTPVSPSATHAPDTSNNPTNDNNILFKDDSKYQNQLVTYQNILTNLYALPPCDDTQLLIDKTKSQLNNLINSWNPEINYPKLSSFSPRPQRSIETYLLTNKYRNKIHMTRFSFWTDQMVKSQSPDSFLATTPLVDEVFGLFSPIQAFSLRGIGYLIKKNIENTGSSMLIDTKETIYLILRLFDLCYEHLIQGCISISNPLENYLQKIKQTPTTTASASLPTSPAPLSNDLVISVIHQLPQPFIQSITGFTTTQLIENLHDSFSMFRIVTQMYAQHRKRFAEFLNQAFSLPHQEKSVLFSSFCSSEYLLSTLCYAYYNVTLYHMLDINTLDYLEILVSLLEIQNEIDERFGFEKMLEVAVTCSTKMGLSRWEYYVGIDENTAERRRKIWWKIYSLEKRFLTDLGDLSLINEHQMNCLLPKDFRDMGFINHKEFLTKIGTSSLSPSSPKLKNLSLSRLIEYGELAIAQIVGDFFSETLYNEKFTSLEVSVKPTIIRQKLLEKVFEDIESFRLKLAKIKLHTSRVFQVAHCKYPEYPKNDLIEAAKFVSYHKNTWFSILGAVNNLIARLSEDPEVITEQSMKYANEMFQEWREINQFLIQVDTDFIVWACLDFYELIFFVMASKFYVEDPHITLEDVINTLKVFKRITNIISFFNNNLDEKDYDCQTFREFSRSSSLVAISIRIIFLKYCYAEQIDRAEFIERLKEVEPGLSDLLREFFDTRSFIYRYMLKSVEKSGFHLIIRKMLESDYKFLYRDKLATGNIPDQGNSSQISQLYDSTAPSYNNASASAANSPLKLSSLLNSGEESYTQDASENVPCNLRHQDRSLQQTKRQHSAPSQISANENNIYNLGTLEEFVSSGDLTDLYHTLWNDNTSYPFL
Procedure: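 Universal 'all 10-mer' protein binding microarrays (Agilent AMADID 015681) probed with GST-tagged S. cerevisiae TFs (full-length or DBD) made by in vitro transcription/translation (PURExpress), about 100-200 nM. Bound TF was detected with fluorescent anti-GST. Each ungapped 8-mer (which stands for itself and its reverse complement) is scored by the PBM enrichment score (E-score), a modified Wilcoxon-Mann-Whitney statistic from -0.5 to +0.5, computed with the Universal PBM Analysis Suite. Scale: above 0.35 generally sequence-specific binding.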

Sequence	PBM E-score
AGAAAGTG	-0.177
CTCTTCAG	-0.243
AAGGAATA	-0.0227
TCGTTCAA	-0.125
AGACGGAA	0.422
ACGTCTTG	-0.178
ACTTTGCA	0.00219
CTTCCGAC	0.267
ACGATCCC	0.183
CGCGCTCC	0.308
CTGCGGGC	0.218
ACTTTCCT	-0.151
AAATATAT	0.19
TACGGAGA	0.178
CTAACGAA	-0.0337
CATGAAGC	0.058
ACGCCGCA	0.181
TATTCGCA	-0.0986
CCCCTTTC	0.00738
CAAGGATC	-0.0745
GCCTCACA	-0.114
TAGCGGGA	0.14
CGCGGGTC	0.331
AGCGGTAA	0.045
AAACCCGA	0.243

Sequence	PBM E-score
GGCGCGGA	0.352
GGGGTCAA	-0.0321
CGCCGGCG	0.452
ACCGGGTC	0.184
GGGCGTCA	0.0172
GGGACGGA	0.33
AGGGCGGG	0.25
GCGGAATA	0.398
ATATACCC	0.102
CCGCCGCA	0.202
ATCGGGAA	0.279
CTTGGAGC	-0.207
ATTCAAAA	0.0638
GGATCGGA	0.359
ACGGCTAG	-0.152
CTAGAAAG	-0.189
AGCCCGGC	0.264
AAACCTCA	0.109
CCCATTGC	-0.0113
GCGTTCCC	0.139
CATTCCGC	0.421
ACCGCGGG	0.472
CGGAACAG	0.466
ATCGGCAT	0.175
AGGCGGAA	0.35

Sequence	PBM E-score
GCCTTCCC	-0.1
CCGTGTCC	0.356
GCGGAAGA	0.393
GGCGGGAA	0.198
CAGGAGCG	-0.12
TCTCGTCA	-0.0279
CCAACGGG	0.213
ATATCCGA	0.346
AGCTGTCC	-0.116
GTCTGACA	0.159
GCCCGGGA	0.393
GGTTTCGA	0.134
AAACGGAA	0.469
GAACGCAA	0.133
AGGAATCC	0.0872
AGTGATCA	-0.0706
TCGGGAAA	0.309
CCGGGCTC	0.224
CAAGGAAA	0.00732
AGTGCGGA	0.377
TAATGATA	0.132
CATTGCAC	-0.0987
ATCCGAAA	0.248
CTTCGCCC	0.0168
CAACCCGG	0.293

Sequence	PBM E-score
ACTCGGAC	0.305
CGGAGCGA	0.378
CAGATGCG	-0.126
CACCCGCA	0.115
CTAAGAAG	-0.0671
GACGCCTA	-0.228
GGTAAAGA	-0.0497
GGGGAAAC	0.206
GTGGCGGA	0.271
CCCGATCG	0.234
TCCGGAAA	0.466
CCGGGACA	0.376
CATGCCGC	0.345
GCGCGGAA	0.464
GGGAAGTA	0.097
TCCGCAGA	0.258
GATCCGTA	0.336
AGAGCAAC	-0.197
ACCCGGTA	0.215
GGGGCGGA	0.359
GCTTTAGA	-0.238
GCGCGCGA	0.308
CCATGGAA	0.156
CCGCCCCC	0.0913
ACCCGGTC	0.199

Sequence	PBM E-score
TCAATAGA	-0.262
CGAACGGC	0.177
ACTTCCAC	0.0382
ACCGGATC	0.34
AGCCGTTG	0.00388
CGTCCGGC	0.321
CCGCGCGA	0.303
GTTTCCCA	0.0393
AGGAAGGC	-0.185
ACGCCGCC	0.0831
CTCCACGC	-0.165
CGACCGGC	0.161
CATCTCCC	0.155
CTTCACCA	-0.153
AAGCGGAA	0.387
ATCGGATC	0.301
TATCCGGA	0.446
ACCTCTTC	-0.0577
AATCGACG	0.058
AACCGCGG	0.457
GGGCCGGA	0.318
GACTCGGA	0.39
AAGCGCTT	0.21
CAATTCCA	0.0797
CATAACCG	0.135

Sequence	PBM E-score
AGGCCTTA	-0.254
AGACCGGA	0.254
CTCGGATC	0.386
CCCTTCCC	0.0658
ATCCGGAT	0.465
AAAACCAA	-0.0135
CCCGGGTC	0.426
GACCTACC	0.0277
GGGAAAAA	0.176
GATCGGAA	0.424
GTGGTTCA	0.0321
CATTCCTC	0.0812
GGCTCGGA	0.338
ATCAGCGA	-0.0101
CGTGCCTC	-0.0179
AGAGGAAA	0.0754
CGATTTCA	-0.0484
GGTTCCGA	0.476
GACGGAGC	0.213
CTATAAGC	-0.129
GGGAACAA	0.188
GTGCTTCA	-0.0273
ATCGGAGG	0.0523
AACTTCCA	0.0852
CCGCACTA	0.241

Sequence	PBM E-score
GTCCGGTA	0.181
ATGTTGCG	0.091
ACCGCGTA	0.174
ACGGATAG	0.216
AAAAGCAC	-0.291
AAGTTCCG	0.445
CAGAAGGC	0.0006
AAGGGATT	-0.172
ATGGATAC	-0.0299
CCGAGAAG	0.183
ATCCGGCA	0.255
CGGCGGAG	0.372
AGGACCCG	0.17
AACGCAGG	-0.0195
CATGATTA	0.0563
GGATTTGA	-0.0356
CTATCCTA	-0.0548
ACGGACCC	0.344
GGAAGCCA	0.0692
ACCGCGAT	0.177
CGGATTCA	0.179
ATAGTCAT	-0.0921
AATTCGGA	0.365
AGCCGAGC	0.267

From the supplement of paper PMC3334620
